# Data: PubChem BioAssay (NCI)
# The panel holds about 83,000 compounds, 20% with a hit somewhere; the sample as a whole holds those more often.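 The test compound was applied at a single concentration to cells in 96-well plates for 48 hours, and percent growth was recorded.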 A number with no mark means an inactive call. Activity calls are given as the source filed them. Rule for the calls: active = growth percent below 10; inactive = the rest.
# System: HL-60(TB) leukemia
# Test: NCI-60 one-dose screen, 48 h (100 = growth as untreated, 0 = no growth, -100 = all killed)
# Conditions: 10 µM unless noted
row,Structure (SMILES),growth
1,CCCc1cc(=O)oc2c3c(c4c(c12)OC(C)(C)C=C4)O[C@@H](C)[C@H](C)C3=O,48.3%
2,CC(O)c1cc[cH-]c1.[Fe+2].c1cc[cH-]c1 (centres undefined),92.9%
3,O=C(Nc1ccc(/C=C2\SC(=O)N(Cc3ccc(OC(F)(F)F)cc3)C2=O)cc1)c1ccc(Cl)c([N+](=O)[O-])c1,71.3%
4,C/C(=N\NC(=S)N1CCCCC1)c1ccccn1,-21.6% (active)
5,O=c1ccc(N=Nc2ccccc2)ccc1Cl,42.8%
6,O=C(Nc1cccc(C2=NCCN2)c1)c1ccc(-c2ccc(C(=O)Nc3cccc(C4=NCCN4)c3)cc2)cc1,16%
7,O=c1oc2ccc(I)cc2c(=O)n1-c1ccc(I)cc1F,-49.1% (active)
8,O=C(NCCN1CCC(O)CC1)c1cc2c(o1)C(=O)c1ccccc1C2=O,-13.9% (active)
9,Nc1c(Cl)cc(/C=C2\C=Cc3ccccc32)cc1Cl,104%
10,Nc1ccn(C2CC(O)C(CO)O2)c(=O)n1 (centres undefined),86.1%
11,CCN(CC)c1ccc(-c2cc(-c3cc(OC)c(OC)c(OC)c3)nc(N3CCOCC3)c2C#N)cc1,-43.4% (active)
12,CCCCCC(=O)N(CCCC)CCCC,109%
13,CC(=O)O[C@H]1CC[C@]2(C)[C@H]3CC=C4[C@@H]5CC(C)(C)CC[C@]5(C(=O)NCCNCCN)CC[C@@]4(C)[C@]3(C)CC[C@H]2C1(C)C,-67.6% (active)
14,CCOC(=O)C1=C(c2ccccc2)N=C2SC=C(c3cccc([N+](=O)[O-])c3)N2C1c1ccc(O)cc1 (centres undefined),107%
